Data taken from the supplement of paper PMC11018630.
Counter-ions that a name gives are not always drawn. ± gives the standard deviation of the averaged measurements. The full ranking holds about 1,100 compounds; the median of “day of extracellular matrix detachment from plate” is about 16, and the lowest 2% start at about 10. This is one part of a sample in which the lowest values are shown more often than they occur.

test system: RDEB dermal fibroblasts EB71; test: day of extracellular matrix detachment from plate (days); higher = delayed detachment (less fibrotic matrix); settings: compound concentration: 10 uM

Row | Compound | day of extracellular matrix detachment from plate
1 | Cc1cccc(-c2nn3c(c2-c2ccnc4ccc(C(N)=O)cc24)CCC3)n1 | 29.5 ± 9.2
2 | CCN(CCCc1ccccc1)CCCc1ccccc1 [Alverine Citrate] | 18
3 | C=CCc1cc(OC)c(O)c(C(=O)NCCO)c1 [Alibendol] | 15.7 ± 6.3
4 | Nc1ccc(/N=N/c2ccccc2)c(N)n1 [Phenazopyridine HCl] | 13
5 | C[C@@H](NCCCc1cccc(C(F)(F)F)c1)c1cccc2ccccc12 [Cinacalcet HCl] | 12.3 ± 1.1
6 | NS(=O)(=O)c1ccc(C(=O)O)cc1 [Carzenide] | 12.3 ± 2.3
7 | CC[C@H](C)C(=O)O[C@H]1C[C@H](O)C=C2C=C[C@H](C)[C@H](CC[C@@H](O)C[C@@H](O)CC(=O)O)[C@H]21 [Pravastatin sodium] | 20 ± 1.7
8 | O=C(NC(Cc1cc(=O)[nH]c2ccccc12)C(=O)O)c1ccc(Cl)cc1 (stereo not drawn) [Rebamipide] | 15.7 ± 6.3
9 | CC1(C)[C@@H](OC(=O)CCC(=O)O)CC[C@]2(C)[C@H]3C(=O)C=C4[C@@H]5C[C@@](C)(C(=O)O)CC[C@]5(C)CC[C@@]4(C)[C@]3(C)CC[C@@H]12 [Carbenoxolone Sodium] | 13
10 | CC[C@H](C)C[C@H](C)CCCCCCCCC(=O)N[C@H]1C[C@@H](O)[C@@H](NCCN)NC(=O)[C@@H]2[C@@H](O)CCN2C(=O)[C@H]([C@H](O)CCN)NC(=O)[C@H]([C@H](O)[C@@H](O)c2ccc(O)cc2)NC(=O)[C@@H]2C[C@@H](O)CN2C(=O)[C@H]([C@@H](C)O)NC1=O [Caspofungin Acetate] | 18
11 | CC(CCc1ccc(O)cc1)NCC(O)c1ccc(O)cc1 (stereo not drawn) [Ractopamine HCl] | 13
12 | N#CC[C@H](C1CCCC1)n1cc(-c2ncnc3[nH]ccc23)cn1 | 16
13 | Cc1cn(-c2cc(NC(=O)c3ccc(C)c(Nc4nccc(-c5cccnc5)n4)c3)cc(C(F)(F)F)c2)cn1 [Nilotinib (AMN-107)] | 30.5 ± 6
14 | O=c1oc2c(O)c(O)cc3c(=O)oc4c(O)c(O)cc1c4c23 [Ellagic acid] | 10.3 ± 1.1
15 | CCN1CCN(C(=O)N[C@@H](C(=O)N[C@@H]2C(=O)N3[C@@H]2SC(C)(C)[C@@H]3C(=O)O)c2ccccc2)C(=O)C1=O [Piperacillin Sodium] | 13
16 | CCN1CCN(C(=O)N[C@@H](C(=O)N[C@@H]2C(=O)N3C(C(=O)O)=C(CSc4nnnn4C)CS[C@H]23)c2ccc(O)cc2)C(=O)C1=O [Cefoperazone] | 10.3 ± 1.1
17 | CO/N=C(\C(=O)N[C@@H]1C(=O)N2C(C(=O)O)=C(CSc3nnnn3C)CS[C@H]12)c1csc(N)n1 [Cefmenoxime hydrochloride] | 18 ± 1.4
18 | NC(=O)[C@@H]1CSSCCC(=O)N[C@@H](CCCCN=C(N)N)C(=O)NCC(=O)N[C@@H](CC(=O)O)C(=O)N[C@@H](Cc2c[nH]c3ccccc23)C(=O)N2CCC[C@H]2C(=O)N1 [Eptifibatide Acetate] | 22
19 | CCCCCCCCCC(=O)N[C@@H](Cc1c[nH]c2ccccc12)C(=O)N[C@H](CC(N)=O)C(=O)N[C@@H](CC(=O)O)C(=O)N[C@@H]1C(=O)NCC(=O)N[C@@H](CCCN)C(=O)N[C@@H](CC(=O)O)C(=O)N[C@H](C)C(=O)N[C@@H](CC(=O)O)C(=O)NCC(=O)N[C@H](CO)C(=O)N[C@@H]([C@H](C)CC(=O)O)C(=O)N[C@@H](CC(=O)c2ccccc2N)C(=O)O[C@@H]1C [Daptomycin] | 22
20 | CC(C)[C@H]1C(=O)N[C@@H](CCCNC(=N)N)C(=O)NCC(=O)N[C@@H](CC(=O)O)C(=O)N[C@H](Cc2ccccc2)C(=O)N1C [Cilengitide] | 6
21 | CN1CCC(=C2c3ccccc3CCn3c(C=O)cnc32)CC1 [Alcaftadine] | 19.3 ± 2.5

Row | Compound | day of extracellular matrix detachment from plate
22 | O=C([O-])c1ccccc1O.[Na+] [Sodium salicylate] | 14
23 | O=C(O[C@H]1CN2CCC1CC2)N1CCc2ccccc2[C@@H]1c1ccccc1 [Solifenacin succinate] | 27.3 ± 2.9
24 | CN(C)[C@@H]1C(O)=C(C(N)=O)C(=O)[C@@]2(O)C(O)=C3C(=O)c4c(O)ccc(Cl)c4[C@@](C)(O)[C@H]3C[C@@H]12 [Chlortetracycline HCl] | 23 ± 6.9
25 | COc1ccc(CNc2nc(N3CCC[C@H]3CO)ncc2C(=O)NCc2ncccn2)cc1Cl [Avanafil] | 18
26 | CC[C@@H]1/C=C(\C)C[C@H](C)C[C@H](OC)[C@H]2O[C@@](O)(C(=O)C(=O)N3CCCC[C@H]3C(=O)O[C@H](/C(C)=C/[C@@H]3CC[C@H](Cl)[C@H](OC)C3)[C@H](C)[C@@H](O)CC1=O)[C@H](C)C[C@@H]2OC [Pimecrolimus] | 17.7 ± 4
27 | CN1CCOC(c2ccccc2)c2ccccc2C1 (stereo not drawn) [Nefopam HCl] | 20
28 | CO[C@H]1/C=C/O[C@@]2(C)Oc3c(C)c(O)c4c(O)c(c(/C=N/N5CCN(C)CC5)c(O)c4c3C2=O)NC(=O)/C(C)=C\C=C\[C@H](C)[C@H](O)[C@@H](C)[C@@H](O)[C@@H](C)[C@H](OC(C)=O)[C@@H]1C [Rifampin] | 12
29 | CCCS(=O)(=O)Nc1ccc(F)c(C(=O)c2c[nH]c3ncc(-c4ccc(Cl)cc4)cc23)c1F [Vemurafenib (PLX4032, RG7204)] | 14 ± 1.7
30 | Clc1ccc(CCC(Cn2ccnc2)Sc2c(Cl)cccc2Cl)cc1 (stereo not drawn) [Butoconazole nitrate] | 16
31 | Nc1ccc(S(=O)(=O)Nc2ncccn2)cc1 [Sodium sulfadiazine] | 18.2 ± 3.1
32 | Nc1ccc(S(=O)(=O)Nc2ncccn2)cc1 [Sulfadiazine] | 12
33 | N=C(N)NC(=N)N1CCOCC1 [Moroxydine HCl] | 19.3 ± 6.3
34 | Cc1cc(-n2c(=O)[nH]c(=O)n(C)c2=O)ccc1Oc1ccc(SC(F)(F)F)cc1 [Toltrazuril] | 15.7 ± 2.9
35 | Clc1ccc(Nc2nnc(Cc3ccncc3)c3ccccc23)cc1 [Vatalanib (PTK787) 2HCl] | 25
36 | CNC(=O)[C@H](Cc1c[nH]c2ccccc12)NC(=O)[C@@H](CC(=O)NO)CC(C)C [Ilomastat (GM6001, Galardin)] | 15
37 | CNC(=O)[C@@H](NC(=O)[C@H](CC(C)C)[C@H](O)C(=O)NO)C(C)(C)C [Marimastat(BB-2516)] | 11.7 ± 1.1
38 | CNC(=O)[C@H](Cc1ccccc1)NC(=O)[C@H](CC(C)C)[C@H](CSc1cccs1)C(=O)NO [Batimastat (BB-94)] | 9 ± 1.7
39 | O=c1ccc2ccc(OCCCCN3CCN(c4cccc5sccc45)CC3)cc2[nH]1 [Brexpiprazole] | 17
40 | CC(C)[C@H](N)C(=O)OCCOCn1cnc2c(=O)nc(N)[nH]c21 [Valaciclovir HCl] | 15.7 ± 6.3
41 | OCCOc1ccc(/C(=C(/CCCl)c2ccccc2)c2ccccc2)cc1 [Ospemifene] | 13
42 | Cc1ccc(C(=O)C(C)CN2CCCCC2)cc1 (stereo not drawn) [Tolperisone HCl] | 13

Row | Compound | day of extracellular matrix detachment from plate
43 | CCCCN1CCCCC1C(=O)Nc1c(C)cccc1C (stereo not drawn) [Bupivacaine HCl] | 19.3 ± 6.3
44 | CO[C@H]1C[C@@H]2CC[C@@H](C)[C@@](O)(O2)C(=O)C(=O)N2CCCC[C@H]2C(=O)O[C@H]([C@H](C)C[C@@H]2CC[C@@H](OCCO)[C@H](OC)C2)CC(=O)[C@H](C)/C=C(\C)[C@@H](O)[C@@H](OC)C(=O)[C@H](C)C[C@H](C)/C=C/C=C/C=C/1C [Everolimus (RAD001)] | 25
45 | CC[C@H]1[C@@H](O)[C@@H]2[C@H](CC[C@]3(C)[C@@H]([C@H](C)CCC(=O)O)CC[C@@H]23)[C@@]2(C)CC[C@@H](O)C[C@@H]12 [Obeticholic Acid] | 16.3 ± 1.1
46 | C#C[C@]1(O)CC[C@H]2[C@@H]3CCC4=CCCC[C@@H]4[C@H]3C(=C)C[C@@]21CC [Desogestrel] | 17
47 | Cc1cc(C#N)cc(C)c1Oc1nc(Nc2ccc(C#N)cc2)nc(N)c1Br [Etravirine (TMC125)] | 18
48 | C=C(c1ccc(C(=O)O)cc1)c1cc2c(cc1C)C(C)(C)CCC2(C)C [Bexarotene] | 9
49 | CC1(C)CCC(C)(C)c2cc(NC(=O)c3ccc(C(=O)O)cc3)ccc21 [Tamibarotene] | 19
50 | Cc1ccc([C@@H]2O[C@H](CO)[C@@H](O)[C@H](O)[C@H]2O)cc1Cc1ccc(-c2ccc(F)cc2)s1 [Canagliflozin] | 18
51 | Oc1cc(O)c(Cl)cn1 [Gimeracil] | 12
52 | O=C(O)c1cc(/N=N/c2ccc(O)c(C(=O)O)c2)ccc1O [Olsalazine Sodium] | 17.3 ± 2.9
53 | CC(C)NC[C@H](O)COc1ccc(CCOCC2CC2)cc1 [Levobetaxolol HCl] | 16 ± 3.5
54 | C[C@]12CC[C@H](O)CC1=CC[C@@H]1[C@@H]2CC[C@]2(C)C(n3cnc4ccccc43)=CC[C@@H]12 [Galeterone] | 20 ± 1.7
55 | CCOC(=O)CC(=O)N1CCSC1COc1ccccc1OC (stereo not drawn) [Moguisteine] | 15.3 ± 2.3
56 | Clc1ccc2c(c1)CCc1cccnc1C2=C1CCNCC1 [Desloratadine] | 28
57 | NC(=O)C(c1ccccc1)(c1ccccc1)[C@@H]1CCN(CCc2ccc3c(c2)CCO3)C1 [Darifenacin HBr] | 23.2 ± 7.2
58 | CC(C)/N=c1\cc2n(-c3ccc(Cl)cc3)c3ccccc3nc-2cc1Nc1ccc(Cl)cc1 [Clofazimine] | 13
59 | C[C@@H]1O[C@@H](OC[C@H]2O[C@@H](Oc3c(-c4ccc(O)c(O)c4)oc4cc(O)cc(O)c4c3=O)[C@H](O)[C@@H](O)[C@@H]2O)[C@H](O)[C@H](O)[C@H]1O [Rutin] | 18.3 ± 8.1
60 | CNC[C@H](O)[C@@H](O)[C@H](O)[C@H](O)CO [Meglumine] | 12
61 | Cc1cccc(CN2CCN(C(c3ccccc3)c3ccc(Cl)cc3)CC2)c1 (stereo not drawn) [Meclizine 2HCl] | 12
62 | OCCOCCN1CCN(C(c2ccccc2)c2ccc(Cl)cc2)CC1 (stereo not drawn) [Hydroxyzine 2HCl] | 18
63 | O=C(O)COCCN1CCN(C(c2ccccc2)c2ccc(Cl)cc2)CC1 (stereo not drawn) [Cetirizine DiHCl] | 10.3 ± 1.1
